Values joined by “and” are separate entries in the source; they are usually repeats but may differ in a detail not shown here. Equal values may be shown once. Inconclusive results are not listed. Active and inactive are the calls of the source.
target: Glucocorticoid receptor (Homo sapiens) (UniProt P04150); test: qHTS assay for small molecule antagonists of glucocorticoid receptor signaling (AID 588533; active = well fitted inhibition curve with a large enough effect in the signal ratio, with a control signal flat, not every such curve was filed as active; the % refers to the signal ratio;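 note: cells stimulated with 2 nM dexamethasone as agonist; % is set by controls: 0 for no effect and ±100 for the full control effect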); settings: HeLa MMTV-bla, GRE beta-lactamase ratio, antagonist mode, 18 h; series mostly up to 76.8 µM; activity change, negative = inhibition: at the top concentration
How it was run: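 Antagonist-mode qHTS: compound titrations added to GRE-bla HeLa cells, then dexamethasone 2 nM final; 18 h, 37 C. CCF4 FRET fluorescence normalized to dexamethasone and DMSO; IC50 from Hill fit.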

Sequence of Glucocorticoid receptor (Homo sapiens) (P04150 whole entry, looked up): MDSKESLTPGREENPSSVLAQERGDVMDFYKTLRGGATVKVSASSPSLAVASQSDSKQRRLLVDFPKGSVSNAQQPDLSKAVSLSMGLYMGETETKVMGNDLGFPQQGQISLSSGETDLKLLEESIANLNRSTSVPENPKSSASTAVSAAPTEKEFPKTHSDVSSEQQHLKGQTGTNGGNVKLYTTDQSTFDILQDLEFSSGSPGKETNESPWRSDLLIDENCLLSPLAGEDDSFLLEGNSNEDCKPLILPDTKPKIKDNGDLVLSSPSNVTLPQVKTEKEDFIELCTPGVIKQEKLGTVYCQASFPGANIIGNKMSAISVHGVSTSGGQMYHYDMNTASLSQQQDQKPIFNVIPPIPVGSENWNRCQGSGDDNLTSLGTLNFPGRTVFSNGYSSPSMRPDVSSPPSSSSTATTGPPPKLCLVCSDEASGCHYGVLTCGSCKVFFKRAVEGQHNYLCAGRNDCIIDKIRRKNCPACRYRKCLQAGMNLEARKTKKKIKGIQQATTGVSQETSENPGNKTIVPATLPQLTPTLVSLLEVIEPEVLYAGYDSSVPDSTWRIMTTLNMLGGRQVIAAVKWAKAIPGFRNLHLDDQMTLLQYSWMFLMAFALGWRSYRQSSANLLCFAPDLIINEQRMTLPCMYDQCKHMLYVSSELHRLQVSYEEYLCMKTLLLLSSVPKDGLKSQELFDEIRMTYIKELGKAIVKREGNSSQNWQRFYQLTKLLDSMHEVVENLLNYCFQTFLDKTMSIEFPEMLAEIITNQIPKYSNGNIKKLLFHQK

Q: Which “activity change, negative = inhibition” value does the source give for `Nc1cnn([C@@H]2O[C@H](CO)[C@@H](O)[C@H]2O)c(=O)n1` here?
A: The value was -13% (inactive).

Q: With `CCCCCCCCOc1ccc(C(=O)O)cc1` as the compound, how does the “activity change, negative = inhibition” value read?
A: The value was -24.9% (inactive).

Q: For `Oc1c(Cl)cc(Cl)c(Cl)c1Cl`, which “activity change, negative = inhibition” value is on record?
A: The value was 17.5% (inactive).

Q: For `CCCCNCC`, which “activity change, negative = inhibition” value is on record?
A: The value was -2.54% (inactive).

Q: For `O=c1[nH]ncc2ccccc12`, which “activity change, negative = inhibition” value is on record?
A: The value was 16.9% (inactive).

Q: With `c1ccc(COCc2ccccc2)cc1` as the compound, how does the “activity change, negative = inhibition” value read?
A: Its value is 28.7% (inactive).

Q: With `O=[N+]([O-])c1cccc(I)c1` as the compound, how does the “activity change, negative = inhibition” value read?
A: The value was 19.5% (inactive).

Q: With `Nc1ccc2c(c1)C(=O)c1ccccc1C2=O` as the compound, how does the “activity change, negative = inhibition” value read?
A: Its value is 16% (inactive).

Q: Which Potency does the source give for `c1ccc2c(c1)ccc1ccccc12` here?
A: The Potency was “inactive”.

Q: With `Nc1ccc(N=Nc2ccccc2)c(N)c1` as the compound, how does the “activity change, negative = inhibition” value read?
A: Its value is -8.82% (inactive).

Q: With `COc1ccc([N+](=O)[O-])cc1N` as the compound, how does the Potency read?
A: Its Potency is “inactive”.

Q: Which Potency does the source give for `OCC(CO)(CBr)CBr` here?
A: Its Potency is “inactive”.

Q: For `Nc1cc(C(=O)O)c(O)c(S(=O)(=O)O)c1`, which “activity change, negative = inhibition” value is on record?
A: Its value is 11.9% (inactive).

Q: For `Oc1ccc2c(c1)OCO2`, which “activity change, negative = inhibition” value is on record?
A: The value was 12.9% (inactive).

Q: With `CC(=O)OC1CC(C)OC(C)O1` (stereo unspecified) as the compound, how does the Potency read?
A: Its Potency is “inactive”.

Q: With `O=C(OCc1ccccc1)c1ccccc1O` as the compound, how does the “activity change, negative = inhibition” value read?
A: Its value is 28.1% (inactive).

Q: For `c1c[nH]cn1`, which “activity change, negative = inhibition” value is on record?
A: Its value is -16.9% (inactive).

Q: With `O=C(O)/C=C/c1ccc(/C=C/C(=O)O)cc1` as the compound, how does the “activity change, negative = inhibition” value read?
A: Its value is 9.63% (inactive).

Q: For `CC(=O)OC(C(=O)c1ccccc1)c1ccccc1` (stereo unspecified), which “activity change, negative = inhibition” value is on record?
A: Its value is -0.798% (inactive).

Q: With `CC(=O)Nc1cccc(C)c1` as the compound, how does the “activity change, negative = inhibition” value read?
A: Its value is -8.16% (inactive).

Q: With `COc1ccc(C)cc1N` as the compound, how does the “activity change, negative = inhibition” value read?
A: Its value is -7.13% (inactive).

Q: Which “activity change, negative = inhibition” value does the source give for `CCc1ccc(C(c2ccc(CC)cc2)C(Cl)Cl)cc1` here?
A: Its value is -25.2% (inactive).

Q: Which “activity change, negative = inhibition” value does the source give for `O=[N+]([O-])c1ccccc1Nc1ccccc1` here?
A: The value was 7.99% (inactive).

Q: For `C=CC1CO1` (stereo unspecified), which “activity change, negative = inhibition” value is on record?
A: Its value is 9.58% (inactive).

Q: For `CCOC(=O)C1OC1c1ccccc1` (stereo unspecified), which “activity change, negative = inhibition” value is on record?
A: The value was -17.3% (inactive).

Q: With `COc1ccc(C(=O)Nc2ccccc2)cc1[N+](=O)[O-]` as the compound, how does the “activity change, negative = inhibition” value read?
A: The value was 22.2% (inactive).

system: not listed separately; test: qHTS assay for small molecule antagonists of peroxisome proliferator-activated receptor delta signaling (AID 588535); settings: HEK293T PPARd-UAS-bla, beta-lactamase FRET ratio, 18 h; 460 nm channel;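 note: cells co-treated with a PPAR-delta agonist as stimulator during compound exposure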
How it was run: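 Beta-lactamase reporter read-out (405 nm excitation, 460/530 nm emission) after CCF4 loading for 2 hrs at RT. HEK293T PPAR-delta-UAS-bla cells, 2% charcoal/dextran FBS, compounds for 18 hrs at 37 C. Hill fit gave IC50 and efficacy.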

Q: With `CCCCCCc1ccc(-c2ccc(C#N)cc2)cc1` as the compound, how does the max response read?
A: The max response was 11%.

Q: For `Oc1c(Cl)cc(Cl)c(Cl)c1Cl`, which max response is on record?
A: The max response was 22.5%.

Q: Which max response does the source give for `CC(C)OCC1CO1` (stereo unspecified) here?
A: Its max response is 3.66%.

Q: Which max response does the source give for `C/C(Cl)=C/CCl` here?
A: The max response was 5.39%.

Q: Which max response does the source give for `CCCCNCC` here?
A: Its max response is -21.4%.

Q: For `O=[N+]([O-])c1cccc(I)c1`, which max response is on record?
A: Its max response is 12.5%.

Q: Which max response does the source give for `Nc1ccc2c(c1)C(=O)c1ccccc1C2=O` here?
A: The max response was -6.52%.

Q: With `c1ccc2c(c1)ccc1ccccc12` as the compound, how does the max response read?
A: Its max response is -5.89%.

Q: With `COc1ccc([N+](=O)[O-])cc1N` as the compound, how does the max response read?
A: Its max response is 74.5% and 5.37%.

Q: Which max response does the source give for `OCC(CO)(CBr)CBr` here?
A: Its max response is 0.13% and -4.24%.

Q: For `CC(=O)OC1CC(C)OC(C)O1` (stereo unspecified), which max response is on record?
A: Its max response is -8.33% and -2.28%.

Q: Which max response does the source give for `O=C(OCc1ccccc1)c1ccccc1O` here?
A: The max response was 2.34% and -10.8%.

Q: With `C/C=C/C=C/C=O` as the compound, how does the max response read?
A: Its max response is 13.6%.

Q: For `c1c[nH]cn1`, which max response is on record?
A: The max response was 30.3%.

Q: For `c1ccc(SCCSc2ccccc2)cc1`, which max response is on record?
A: Its max response is 21.4%.

Q: Which max response does the source give for `O=C(O)/C=C/c1ccc(/C=C/C(=O)O)cc1` here?
A: The max response was -11.1%.

Q: For `CC(=O)Nc1cccc(C)c1`, which max response is on record?
A: Its max response is -12.4%.

Q: With `CCC(Cl)CC(Cl)C(Cl)C(Cl)C(Cl)C(C)Cl` (stereo unspecified) as the compound, how does the max response read?
A: Its max response is -12%.

Q: For `COc1ccc(C)cc1N`, which max response is on record?
A: The max response was 4.23%.

Q: With `CCOC(=O)C1OC1c1ccccc1` (stereo unspecified) as the compound, how does the max response read?
A: Its max response is -6.92%.
